Where a chain is given by its changes, count along the chain named.
The sequences below were run against T1, RsmQ (Pseudomonas fluorescens SBW25 plasmid …, UniProt UPI00015066B5 1-62) (assay: SPR (ReDCaT); HBS-EP+ (10 mM HEPES, 150 mM NaCl, 3 mM EDTA, 0.05% v/v Tween 20, pH 7.4), 20 C, Biacore 8K, ReDCaT SA chip; high values mean tight binding). Details: protein: recombinant; tags: C-terminal TEV site + 6xHis; chain copies: 2; ssDNA.
T1 sequence: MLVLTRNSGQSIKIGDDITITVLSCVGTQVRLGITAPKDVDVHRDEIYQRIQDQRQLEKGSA

Row | Sequence | binding signal [%Rmax]
1 | CTGCCAGGATGGCGGAGTGAAATGG | 16.2 ± 1.37
2 | TTCATCAGGATGATGAAAAGGAATAC | 80.5 ± 1.97
3 | AATGTCGCAGGATGCGATTCATCAG | 62.7 ± 2.27
4 | GGAATACAGGGACTAGGGAAAAAAT | 3.83 ± 1.08
5 | GCAACAACACGGACACGTAGGATT | 3.78 ± 1.57
6 | CCATCAAGGAACGATGGTTCGAAGG | 11.7 ± 0.382

Each sequence was assayed against T1, RsmQ (assay: SPR (ReDCaT); 100 nM protein; HBS-EP+ (10 mM HEPES, 150 mM NaCl, 3 mM EDTA, 0.05% v/v Tween 20, pH 7.4), 20 C, Biacore 8K, ReDCaT SA chip; high values mean tight binding). Details: protein: recombinant; tags: C-terminal TEV site + 6xHis; chain copies: 2; ssDNA.

Row | Sequence | binding signal [%Rmax]
7 | CAGGAAAGGACAGAGCACGGA | 10.1 ± 0.715
8 | CAAGGAGACAGAGCAACAGGA | 3.14 ± 0.795
9 | CAGGAACGGACAGAGC | 6.27 ± 1.5
10 | CAGGACAGGACAGAGC | 4.87 ± 0.902

Same assay, conditions: protein: recombinant; tags: C-terminal TEV site + 6xHis; chain copies: 2; structured_DNA

Row | Sequence | binding signal [%Rmax]
11 | CCGCGCCGGAAGCGCAGGAAC | 28.8 ± 0.617
12 | CCGCGCATGGAAGCGCAAAC | 113.5 ± 0.537
13 | CCGCGCTCGGAAGCGCAAAC | 4.59 ± 0.514
14 | CCGCGCACGGAAGCGCAAAC | 68.3 ± 0.752
15 | CCGCGCACGGAAGCGCAACGGAAC | 70 ± 0.746
16 | CCGCGCACTGAAGCGCAAAC | 1.69 ± 0.298
17 | CCGCGCAGGAAGCGCAAAC | 94.4 ± 1.28
18 | CCGCGCAGGGAAGCGCAAAC | 106.2 ± 0.739
19 | CCGCGCCCGGAAGCGCAAAC | 7.21 ± 0.838
20 | CCGCGCACGAAGCGCAAAC | 24.9 ± 0.641

What follows are sequences tested against T2, RsmQ H43A (Pseudomonas fluorescens SBW25 plasmid …, UniProt UPI00015066B5 1-62, H43A) in the same assay as above. Details: protein: recombinant; tags: C-terminal TEV site + 6xHis; chain copies: 2; structured_DNA.
T2 sequence: T1 sequence with H43A

Row | Sequence | binding signal [%Rmax]
21 | CCGCGCCGGAAGCGCAGGAAC | 12.8 ± 0.157
22 | CCGCGCACGGAAGCGCAAAC | 50.72 ± 0.382
23 | CCGCGCACGGAAGCGCAACGGAAC | 51.14 ± 0.26
24 | CCGCGCAGGAAGCGCAAAC | 43.9 ± 0.798

What follows are sequences tested against T3, RsmQ R44A (Pseudomonas fluorescens SBW25 plasmid …, UniProt UPI00015066B5 1-62, R44A) in the same assay as above. Details: protein: recombinant; tags: C-terminal TEV site + 6xHis; chain copies: 2; structured_DNA.
T3 sequence: T1 sequence with R44A

Row | Sequence | binding signal [%Rmax]
25 | CCGCGCCGGAAGCGCAGGAAC | 3.8 ± 0.253
26 | CCGCGCACGGAAGCGCAAAC | 41.38 ± 0.372
27 | CCGCGCACGGAAGCGCAACGGAAC | 38.8 ± 0.461
28 | CCGCGCAGGAAGCGCAAAC | 22.1 ± 0.676

Each sequence was assayed against T4, RsmE (Pseudomonas fluorescens SBW25, UniProt A0ACA7PAD1 1-74) in the same assay as above. Details: protein: recombinant; tags: His tag (pET28a NdeI/XhoI); chain copies: 2; structured_DNA.
T4 sequence: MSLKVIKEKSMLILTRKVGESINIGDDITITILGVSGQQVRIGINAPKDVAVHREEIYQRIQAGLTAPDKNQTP

Row | Sequence | binding signal [%Rmax]
29 | CCGCGCATGGAAGCGCAAAC | 30.1 ± 0.204
30 | CCGCGCACGGAAGCGCAAAC | -4.31 ± 0.212
31 | CCGCGCAGGGAAGCGCAAAC | 47.5 ± 0.0552

The sequences below were run against T1, RsmQ (assay: SPR (ReDCaT); 100 nM protein, run beside RsmE; HBS-EP+ (10 mM HEPES, 150 mM NaCl, 3 mM EDTA, 0.05% v/v Tween 20, pH 7.4), 20 C, Biacore 8K, ReDCaT SA chip; high values mean tight binding). Details: protein: recombinant; tags: C-terminal TEV site + 6xHis; chain copies: 2; structured_DNA.

Row | Sequence | binding signal [%Rmax]
32 | CCGCGCATGGAAGCGCAAAC | 107 ± 6.88
33 | CCGCGCACGGAAGCGCAAAC | 49.1 ± 0.724
34 | CCGCGCAGGAAGCGCAAAC | 98.6 ± 6.21
35 | CCGCGCAGGGAAGCGCAAAC | 90.1 ± 4.07

— paper PMC9928087, “Plasmids manipulate bacterial behaviour through translational regulatory crosstalk”
